The full ranking holds about 33,000 sequences; the median of “E-score (-0.5 to 0.5)” is about -0.043, and the highest 2% start at about 0.37. The list comes from a sample in which the highest values are over-represented; it also holds similar and randomly drawn sequences.
target: T1, Upc2 (UniProt Q12151); test: PBM E-score (8-mer binding enrichment) (E-score (-0.5 to 0.5)); higher = stronger / more preferred TF binding; conditions: protein concentration: 200 nM; construct: GST-full length
T1 sequence: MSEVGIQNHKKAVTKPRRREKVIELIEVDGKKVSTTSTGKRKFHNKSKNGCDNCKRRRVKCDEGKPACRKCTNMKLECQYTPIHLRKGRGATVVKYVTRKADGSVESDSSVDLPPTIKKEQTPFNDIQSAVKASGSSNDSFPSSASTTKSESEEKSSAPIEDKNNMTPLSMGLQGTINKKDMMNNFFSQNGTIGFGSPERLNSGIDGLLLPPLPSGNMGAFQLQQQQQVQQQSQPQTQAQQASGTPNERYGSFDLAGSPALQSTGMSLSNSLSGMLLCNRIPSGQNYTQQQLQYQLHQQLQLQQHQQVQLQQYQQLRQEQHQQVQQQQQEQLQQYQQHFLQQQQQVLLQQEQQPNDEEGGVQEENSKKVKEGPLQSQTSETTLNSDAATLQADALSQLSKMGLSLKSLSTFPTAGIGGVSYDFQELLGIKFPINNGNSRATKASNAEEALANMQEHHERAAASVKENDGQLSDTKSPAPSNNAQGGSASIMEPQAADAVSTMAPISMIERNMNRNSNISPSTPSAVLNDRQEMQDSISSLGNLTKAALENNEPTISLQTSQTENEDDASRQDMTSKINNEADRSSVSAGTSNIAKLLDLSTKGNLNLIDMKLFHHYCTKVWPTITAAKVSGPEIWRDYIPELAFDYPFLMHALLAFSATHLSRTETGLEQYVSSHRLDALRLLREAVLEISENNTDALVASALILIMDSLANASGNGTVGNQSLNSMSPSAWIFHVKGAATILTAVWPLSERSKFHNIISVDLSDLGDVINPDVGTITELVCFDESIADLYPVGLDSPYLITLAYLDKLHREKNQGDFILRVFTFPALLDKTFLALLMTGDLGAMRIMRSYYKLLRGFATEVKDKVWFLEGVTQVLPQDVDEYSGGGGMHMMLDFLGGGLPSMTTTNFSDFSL
Protocol: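 Universal 'all 10-mer' protein binding microarrays (Agilent AMADID 015681) probed with GST-tagged S. cerevisiae TFs (full-length or DBD) made by in vitro transcription/translation (PURExpress), about 100-200 nM. Bound TF was detected with fluorescent anti-GST. Each ungapped 8-mer (which stands for itself and its reverse complement) is scored by the PBM enrichment score (E-score), a modified Wilcoxon-Mann-Whitney statistic from -0.5 to +0.5, computed with the Universal PBM Analysis Suite. Scale: above 0.35 generally sequence-specific binding.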

Sequence | PBM E-score
TCGTTTCA | 0.406
GGTAAAGA | 0.0863
AGGAACGC | 0.114
AAGCTAGA | -0.166
AGTACGAT | 0.345
ACGAGAAG | 0.277
GATGGTAC | 0.139
AAGGTAAT | 0.0547
GTATATAC | 0.395
AATCACCG | 0.00219
CTCGCCCA | -0.102
AGTACCAA | -0.0772
ACACGACG | 0.267
ACCGTAAT | 0.0464
ACACGCGT | 0.152
AACGATCT | 0.381
CCACCGTC | -0.227
CTCGTCGC | 0.0828
ACCACGTG | 0.0941
CCGAGTGA | 0.102
AGTACACG | 0.198
CGTATGCC | 0.372

Sequence | PBM E-score
CCTCTCAG | -0.352
ACGTAAAC | 0.345
CCTGCTTC | -0.109
CTTAAAAG | -0.0494
CACTCGTA | 0.455
AAGCTTGG | 0.127
CCGAGGGC | 0.094
GAACGGTA | 0.283
ACACGGGC | -0.0605
CCACGAGC | -0.0694
AGAGTAAT | -6e-05
AATCCATG | -0.252
GGTCGTGA | -0.0444
CGCGTACA | 0.35
TCGTAGAA | 0.39
ACCCTCTC | -0.197
GCTACTCC | -0.242
ACGTATAT | 0.404
CTACGGAG | -0.138
AATCAAAA | -0.0286
GACCGTGA | -0.166
AACGAGCG | 0.442

Sequence | PBM E-score
AGCGTTTG | 0.149
ACCCTCGC | 0.0921
ATACGAGA | 0.482
GAAAAACC | -0.037
CCTCGTTC | 0.46
CCAGTTAC | -0.21
GACAACCC | 0.0735
GAGTGTGA | 0.156
ATATAATC | -0.158
GCCGTGCA | -0.291
GTCGCTAA | 0.271
ACTTTACA | 0.0242
ACCGATTG | 0.0763
AGTACCCC | -0.00507
CGGTACCA | -0.0953
TCTCTCCA | -0.118
TCACCTGA | -0.284
AAAAACTG | -0.0494
CCACAGAC | -0.169
CGCTCGTA | 0.466
ATGTCGTA | 0.45
ATTCGATA | 0.0034

Sequence | PBM E-score
CTTACGAC | 0.406
CGACTGAA | 0.184
ATTGTACA | -0.0603
GCGAGGTA | 0.244
CCTTTATC | -0.132
GCGAGTTA | 0.116
CTACGAAA | 0.272
ACCAGTGG | -0.247
AGGGCTAC | -0.113
AGAGTGGG | 0.0465
TGGCGTAA | 0.0743
AGTTACGC | 0.0981
GCAGTATA | 0.219
CATACGTA | 0.315
AGGTGAAT | -0.0674
CTTGACTC | -0.0404
ATCTGAAG | -0.202
TAAACGGA | 0.454
CGTTTAAC | 0.473
AAAGGATC | -0.127
CACATACG | 0.401
ATTTAACA | 0.0412

Sequence | PBM E-score
AACTAGTA | -0.0317
GCTGCAGC | -0.125
CGTTGTTA | 0.0821
CTCGGTTA | 0.381
CACGAGGG | 0.114
ACATCGTG | -0.0454
ACCTATAC | 0.382
GCGTACCC | 0.244
ACGTCTTC | 0.0586
TATCAGGA | 0.0996
CACGATGG | 0.0566
AGCGAGGA | 0.144
CGTAAAAA | 0.404
AGATACGG | 0.307
AAACGACG | 0.476
AGTCGTTC | 0.41
GCGTTTCA | -0.0903
CGGAACAA | 0.0835
ACCGATAG | -0.0483
GGTTGACA | -0.0866
CCTACGAC | 0.232
